# Source: the supplement of paper PMC13380429
# Key:
# [1] = test system: Vero E6 infected with SARS-CoV-2; assay: inhibition of SARS-CoV-2 cytopathic effect; higher = more antiviral protection, active = above 15; settings: 48 h
# [2] = test system: Vero E6 infected with SARS-CoV-2; assay: morphology score (similarity to uninfected cells); higher = more like uninfected cells; settings: 24 h
SMILES,inhibition of SARS-CoV-2 cytopathic effect ([1]; 1 nM),inhibition of SARS-CoV-2 cytopathic effect ([1]; 8.33 nM),inhibition of SARS-CoV-2 cytopathic effect ([1]; 100 nM),inhibition of SARS-CoV-2 cytopathic effect ([1]; 833.33 nM),inhibition of SARS-CoV-2 cytopathic effect ([1]; 10000 nM),morphology score [2]
CC/C(=C(/c1ccc(/C=C/C(=O)O)cc1)c1ccc2[nH]ncc2c1)c1ccc(F)cc1Cl,4.17% (inactive),-1.18% (inactive),-1.84% (inactive),0.21% (inactive),-0.85% (inactive),–
COc1cccc2c1C(=O)c1c(O)c3c(c(O)c1C2=O)C[C@@](O)(C(C)=O)C[C@@H]3O[C@H]1C[C@H](N)[C@H](O)[C@H](C)O1 [daunorubicin],0.05% (inactive),0.64% (inactive),1.14% (inactive),4.26% (inactive),-16.6% (inactive),–
c1cncc(CN2CCC(n3ncc4c(N5CCOCC5)nc(-c5ccc6[nH]ccc6c5)nc43)CC2)c1,1.62% (inactive),0.29% (inactive),2.14% (inactive),12.2% (inactive),17.7% (active),–
N#CSc1cc(SC#N)c(N)nc1N,-1.78% (inactive),0.62% (inactive),3.56% (inactive),0.7% (inactive),11.2% (inactive),–
N=C(N)NCCSSCCNC(=N)N [guanidinoethyldisulfide-bicarbonate],-2.83% (inactive),-2.77% (inactive),-1.91% (inactive),-2.43% (inactive),-5.27% (inactive),–
CN1CCN(CCCCN2C(=O)CN(/N=C/c3ccc(-c4ccc(Cl)cc4)o3)C2=O)CC1 [azimilide],0.53% (inactive),0.51% (inactive),2.48% (inactive),0.41% (inactive),-1.08% (inactive),–
Cc1cccc(Nc2nc(-c3ccncc3)cs2)c1,0.53% (inactive),-0.51% (inactive),-0.62% (inactive),8.36% (inactive),48.4% (active),–
COC(=O)c1cc(OC)c2c(c1-c1c(C(=O)OC)cc(OC)c3c1OCO3)OCO2 [bifendate],1.14% (inactive),2.56% (inactive),3.5% (inactive),1.43% (inactive),1.73% (inactive),–
COc1ccc(-c2oc3c(CC=C(C)C)c(O)cc(O)c3c(=O)c2O)cc1 [icaritin],-1.11% (inactive),0.17% (inactive),0.02% (inactive),-0.36% (inactive),2.24% (inactive),–
COC(=O)C1=C(C)NC(C)=C(C(=O)OCCCN2CCC(c3ccccc3)(c3ccccc3)CC2)[C@@H]1c1cccc([N+](=O)[O-])c1 [dexniguldipine],1.4% (inactive),0.16% (inactive),2.09% (inactive),-3.36% (inactive),-4.64% (inactive),–
CN1C(C(=O)Nc2ccccn2)=C(O)c2sc(Cl)cc2S1(=O)=O [lornoxicam],-2.9% (inactive),-0.66% (inactive),-1.36% (inactive),0.9% (inactive),-0.69% (inactive),–
Cc1ccc(/N=C/N(C)/C=N/c2ccc(C)cc2C)c(C)c1 [amitraz],-1.29% (inactive),-0.98% (inactive),-1.78% (inactive),-1.85% (inactive),0.1% (inactive),–
CCCN(CCC)[C@H]1CCc2ccc(O)cc2C1 [7-hydroxy-DPAT],0.73% (inactive),2.39% (inactive),0.54% (inactive),-0.29% (inactive),0.48% (inactive),–
N=C(NCc1ccc(Cl)cc1)SCCCc1c[nH]cn1 [clobenpropit],1.58% (inactive),1.91% (inactive),1.78% (inactive),1.78% (inactive),0.31% (inactive),–
CC1=C(C(=O)O)N2C(=O)[C@@H](NC(=O)[C@H](N)c3ccccc3)[C@H]2SC1 [cephalexin],2.47% (inactive),0.37% (inactive),0.73% (inactive),-1.01% (inactive),-3.66% (inactive),–
COc1ccc2c(c1)c(CC(=O)O)c(C)n2C(=O)c1ccc(Cl)cc1 [indomethacin],-1.21% (inactive),0.75% (inactive),-0.25% (inactive),0.83% (inactive),0.17% (inactive),–
CCCC(=O)C1CCN(c2ncnc3c2CN(C(=O)c2ccc(-c4ccccc4)cc2)CC3)CC1,-1.91% (inactive),-1.68% (inactive),2.34% (inactive),-0.3% (inactive),-1.38% (inactive),–
Cc1ccc2c(=O)c3cccc(CC(=O)O)c3oc2c1C,4.48% (inactive),0.61% (inactive),1.92% (inactive),-1.05% (inactive),1.59% (inactive),–
